Source: PubChem BioAssay (National Center for Advancing Translational Sciences (NCATS))
SARS PLpro yeast: blocks SARS-CoV papain-like protease in a yeast assay; S. cerevisiae expressing SARS-CoV PLpro, growth rescue; hit rate 0.19% among 330,000; Potency, µM (top dose mostly 32.9 µM), for inactives: top-dose activity, positive = growth rescue, usual class: activators; AID 485353; calls by dose curve; further: potency means the concentration at half of the fitted maximal effect; 0% is about no effect; nearly all actives have a fitted effect of over 55% in size
Pf growth 96h: P. falciparum growth inhibition at 96 hour, primary screen for plastid delayed-death inhibitors. P. falciparum luciferase reporter growth, 96 h. Potency, µM (highest dose often 28.7 µM), for the others: at the highest dose activity change, negative = inhibition, most hits filed as inhibitors. hit rate 6.9% among 320,000. AID 504834; further: potency means the concentration at half of the fitted maximal effect; on the % scale 0 is the no-effect control and ±100 the full control effect
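Erythrocytes infected with luciferase-expressing P. falciparum were dispensed at 2% hematocrit and 0.05% parasitemia (final), then incubated with compounds 96 hours at 37 C in 5% CO2. Luminescence after detection reagent addition reported growth.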
HCMV antiviral: inhibitors of human cytomegalovirus; HFF cells, HCMV-luciferase reporter, 72 h; stronger effect = lower value; activity change, negative = inhibition, % at 57.5 µM; hit rate 4.5% among 410,000; AID 1259415; in the data active means activity change below about -60%; inconclusive means no clear call, values can overlap the other calls; inactive means above about -39%; further: on the % scale 0 is the no-effect control and ±100 the full control effect
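Two compound doses tested in HFFs infected with HCMV-luciferase, MOI 1 PFU/cell, 72 h at 37C. Lysate luminescence read with OneGlo; data normalized against buffer-only and 10uM Salinomycin inhibitor controls.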
Sm TGR block: blocks Schistosoma mansoni thioredoxin glutathione reductase; hit rate 3% among 360,000; AID 485364; purified TGR, DTNB reduction, TNB absorbance 405 nm; Potency, µM (series often up to 114 µM), for inactives: at the highest dose activity change, negative = inhibition, usual class: inhibitors; further: potency means the concentration at half of the fitted maximal effect; on the % scale 0 is the no-effect control and ±100 the full control effect; nearly all actives have a fitted effect of over 60% in size
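TGR 20 nM + NADPH 100 uM (dispensed conc.), cpd preinc 15 min RT; start with NADPH (500 uM addition) then DTNB (15 mM addition). Kinetic TNB absorbance, 405 nm filter. Four-parameter Hill fit across titration.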
HCV inhibitor: HCV inhibition. Potency, µM (titrated, usually from 41.8 µM), for inactives: at the highest dose activity change, negative = inhibition, usual class: inhibitors. Huh7.5.1 HCVcc-Cre infection, luciferase reporter, 44 h. hit rate 3.4% among 340,000; further: potency means the concentration at half of the fitted maximal effect; on the % scale 0 is the no-effect control and ±100 the full control effect
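Compounds are dispensed onto cells plated 4 h earlier at 1,000 per well, with HCVcc-Cre virus (about 0.5 moi) added next. Following 44 h of culture, luminescent signal is measured for 15 sec after 15 min with substrate at room temperature.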
Pf growth 48h: P. falciparum growth inhibition at 48 hours (one generation); P. falciparum luciferase growth in erythrocytes, 48 h; Potency, µM (top dose mostly 28.7 µM), without a hit: at the highest dose activity change, negative = inhibition, hits mostly inhibitors; hit rate 5.9% among 310,000; further: potency means the concentration at half of the fitted maximal effect; on the % scale 0 is the no-effect control and ±100 the full control effect
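Here the parasites carry a stable luciferase gene and grow inside erythrocytes in Albumax-based RPMI medium with compound for one erythrocytic cycle. Activity is scored as loss of luminescent signal.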
Active calls of the source: *; ? = inconclusive; . = no result given; [ ] = remark or other dose. The list is not random: actives were taken first. Their share in the collection is about 15%. Unless noted, the call rests on the fitted dose curve; in most records, active means well fitted curve in the direction sought with a large enough effect; inconclusive means small, poorly fitted or top-dose-only effect, or another doubt; inactive means no such curve, though single readings can be large; an effect the other way counts as inactive or inconclusive.

SMILES	SARS PLpro yeast	Pf growth 96h	HCMV antiviral	Sm TGR block	HCV inhibitor	Pf growth 48h
O=C(Nc1ccc(O)cc1)C1CC=CCC1 (centres undefined)	3%	19%	?	-3%	1%	?
CC(NC(=O)c1ccc(N2Cc3ccccc3Oc3ncccc32)s1)c1ccccc1 (centres undefined)	.	.	3	1%	.	.
O=C(c1cccs1)N1C[C@H](n2cc(C3CC3)nn2)[C@@H](O)C[C@@H]1c1ccc(Cl)cc1	.	.	-16	.	.	.
O=S1(=O)CCC(NC(=S)SCCOc2ccccc2)C1 (centres undefined)	1%	36%	-69*	?	?	-23%
O=C(O)c1ccc(CN2C(=O)c3cccc4c([N+](=O)[O-])ccc(c34)C2=O)cc1	0%	31%	.	18µM*	?	21%
COc1ccc(S(=O)(=O)c2c(O)c3ccc(C(=O)NCc4ccccc4)cc3[nH]c2=O)cc1	.	.	2	-1%	.	.
Cc1cc(=O)[nH]c(N/N=C/c2c(C)nn(-c3ccccc3)c2C)n1	-1%	-25%	-39	-10%	6%	12µM*
COc1ccc(-c2cc(C(F)F)n3ncc(C(=O)Nc4cc(OC)ccc4OC)c3n2)cc1	.	.	-9	1%	.	.
COCCNC(=O)CSc1nc(-c2ccccc2)c(-c2ccccc2)o1	-8%	.	12	8%	?	8.3µM*
O=C(CCc1nc(-c2ccccc2Cl)no1)Nc1cccnc1	1%	0%	-19	0%	13µM*	14%
CCN1CCN(C(=O)c2ccc(COc3ccc(Cl)cc3)o2)CC1	-3%	-3%	-12	32%	?	6%
CNC(=S)N(C1=NCC(c2ccc([N+](=O)[O-])cc2)S1)c1ccccc1 (centres undefined)	15%	13µM*	33	68%	-1%	-33%
Cc1c(C(=O)N2CCCCC2)nn(-c2ccc(Cl)cc2)c(=O)c1C#N	0%	7%	-6	7%	-15%	-17%
Cc1ccc(C)c(NC(=O)Cn2cc(C(=O)C3CCCCC3)c3ccccc32)c1	.	.	-15	0%	.	.
FC(F)(F)c1cnc(C(c2ccccc2)c2ncn[nH]2)c(Cl)c1 (centres undefined)	0%	35%	6	0%	12%	-4%
COc1ccc(-c2sc3ccc(OC)cc3c2C#Cc2cncn2C)cc1	-9%	.	20	.	2.8µM*	.
CC(C)c1ccc(S(=O)(=O)N2CCN(C(=O)C3=COCCO3)CC2)cc1	-2%	.	-13	.	-1%	.
Nc1nn(-c2ccccc2Cl)cc1-c1nn[nH]n1	0%	5%	16	8%	?	-9%
COc1cccc(CNC(=O)CSc2ccc(-c3ccccn3)nn2)c1	26%	1%	-32	-9%	-1%	?
Cc1cc(OC(=O)c2ccco2)c2c3c(c(=O)oc2c1)CCCC3	-11%	3.7µM*	-67*	7%	?	.
Cc1ccc(Cn2ccc(-c3cnc(-c4ccccc4)s3)n2)cc1	8%	105%	?	0%	?	.
Cc1ccc(S(=O)(=O)/N=C(\CCl)N2CCOCC2)cc1	-34%	?	22	0%	10µM*	13µM*
CCCn1c(N2CCN(Cc3cccc(C)c3)CC2)nc2c1c(=O)[nH]c(=O)n2C	-1%	1.9µM*	-20	-2%	-20%	.
O=C(c1ccccc1Cl)N1CCNCC1	9%	?	21	-23%	25%	.
O=C1NC2(CCCCC2)N=C1c1ccc(Br)cc1	-7%	.	2	-3%	1%	8%
SMILES	SARS PLpro yeast	Pf growth 96h	HCMV antiviral	Sm TGR block	HCV inhibitor	Pf growth 48h
CSc1ccccc1NC(=O)CN1CCN(c2ccccn2)CC1	1%	8.3µM*	-63*	36%	4%	7.4µM*
Cc1cc(C)c2nc(NC(=O)c3ccc4c(=O)n5c(nc4c3)CCCCC5)sc2c1	8%	?	-72*	-8%	?	-7%
CC1CCN(CC(=O)Nc2ccccc2C(=O)c2ccccc2)CC1	-2%	61%	-29	1%	-10%	-23%
CCOC(=O)c1sc2nc(CC(=O)OC)nc(N3CCN(c4ccc(OC)cc4)CC3)c2c1C	0%	?	18	9%	?	.
COc1cc2c3nnc(-c4ccc(F)cc4)c-3cn(Cc3ccc(F)cc3)c2cc1OC	0%	?	-26	-2%	-20%	.
COc1ccc(CN(C(=O)c2ccc3c(c2)OCCO3)C(C(=O)NC2CCCCC2)c2ccc3ncccc3c2)cc1 (centres undefined)	1%	9.3µM*	-29	14%	-24%	?
O=C(C[n+]1cc(-c2ccc(F)cc2)n2c1CCC2)Nc1nc(-c2ccccc2)cs1	3%	?	-8	0%	?	?
CN1CCN(S(=O)(=O)c2ccc3c(c2)oc(=O)n3C)CC1	16%	?	33	-3%	4%	8%
Cc1cc(C2=NNC(=NC3CC3)SC2)c(C)n1-c1ccccc1F	-25%	?	-97*	-1%	11µM*	?
CCOC(=O)c1ccc(N/C(=N\S(=O)(=O)c2ccc(F)cc2F)c2ccccc2)cc1	-23%	6.6µM*	23	-3%	-25%	?
CCOC(=O)c1c(C)n(C)c2ccc(OCC(O)Cn3nc(C)cc3C)cc12 (centres undefined)	-2%	.	2	?	?	?
Cc1c2c(n3c(nc4ccccc43)c1C#N)N(c1ccccc1)CC2	-3%	0.66µM*	.	1%	0%	2.1µM*
C[C@@H]1NS(=O)(=O)[C@H]2C[C@@H]3C=C[C@]2(O3)[C@H]1OC(=O)Nc1ccc(C(F)(F)F)cc1[N+](=O)[O-]	1%	-11%	1	-12%	2%	5%
COc1ccc(C(C)=O)cc1Cn1cnc2c(cnn2C)c1=O	0%	-12%	0	-2%	15%	-11%
COc1ccc([N+](=O)[O-])cc1NC(=O)COC(=O)c1ccccc1C(=O)c1ccccc1	-4%	8%	?	?	-17%	16%
C1CCCCCC(NCCN2CCNCC2)CCCCC1	-6%	?	-28	-11%	1.3µM*	?
CC1CCCCN1C(=O)C(Cc1ccccc1)N1C(=O)C2CCCCC2C1=O (centres undefined)	11%	13µM*	3	-5%	3%	-4%
O=C(Cc1ccccc1)Nc1ccc(NC(=O)c2ccco2)cc1Cl	2%	9.3µM*	-17	-3%	-9%	-10%
Cc1ccccc1COC[C@H](CC(C)C)N1CCN(C(=O)c2cccc(C(F)(F)F)c2)CCC1=O	-1%	?	-21	-4%	?	?
Cc1cccc(NC(=O)CC23CC4CC(C2)CC(n2nnc(C)n2)(C4)C3)c1	4%	13µM*	-10	8%	-11%	?
CC1Cc2nc(SCC(=O)Nc3ccc(F)cc3F)n(C)c(=O)c2S1 (centres undefined)	5%	?	?	4%	-10%	6.6µM*
COc1ccc(-c2sc3ccc(N4CCOCC4)cc3c2C#CC2(O)CCCCC2)cc1	2%	.	64	.	2.8µM*	.
